Measurements from PubChem BioAssay.
Values joined by “and” are separate entries in the source; they are usually repeats but may differ in a detail not shown here. Identical values can stand only once. Active and inactive are the calls of the source.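 The calls were made as follows, unless noted: active = compounds lowering colon cancer cell viability after pretreatment blocking the GSK3B kinase; inactive = the rest.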

Experiments:
[1] = P. berghei load reduction in hepatocytes – cell-based, HepG2, luciferase luminescence, HepG2 viability, primary screen (AID 624349; in the data active = parasite load remaining mostly below about 12%, no sharp cut-off; inactive = mostly above about 10%;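 also: 100% = mean of DMSO negative control wells on the same plate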); settings: P. berghei liver stage in HepG2, luciferase luminescence, concentration not given here; parasite load remaining: stronger effect = lower value; viability: measured here: HepG2 viability without parasites
[2] = Wnt pathway potentiators raising nuclear beta-catenin – imaging, WNT3A-conditioned medium, mouse C2C12, NPC library, primary screen (AID 1117326; in the data active = nuclear beta-catenin stimulation mostly above about 4.2%, no sharp cut-off; inactive = mostly below about 10%); settings: stronger effect = higher value
[3] = stimulators of insulin release from INS-1E, primary screen, cell-based, 5 mM glucose, NPC library (AID 1117329;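 active = compound raises insulin release from rat beta cells at 5 mM glucose, no numeric limit stated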); settings: rat INS-1E insulin secretion, at 10 µM, stronger effect = higher value
[4] = growth inhibition of GSK3B-pretreated HCT116 cells – cell-based, CellTiter-Glo, 0.2 to 20 µM (AID 1117336); settings: HCT116 viability after GSK3B inhibitor, at 20 µM, stronger effect = higher value
[5] = inhibition of endothelial tube formation, primary screen, imaging, VEGF stimulated, CD31 staining, tube area, NPC library (AID 1117340;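 active = compound that reduces growth-factor-driven endothelial tube area in a mixed cell culture, no cutoff stated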); settings: VEGF-stimulated ADSC/ECFC co-culture, at 10 µM, stronger effect = higher value
[6] = GLP1 release stimulators, primary, NCI-H716, NPC library (AID 1117341;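 active = compound raises GLP1 secretion from the human gut endocrine cells, with no numeric limit stated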); settings: NCI-H716 cells, at 10 µM, stronger effect = higher value
[7] = HCT116 colon cancer cell growth inhibition, primary screen, CellTiter-Glo luminescence, NPC library (AID 1117342;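 active = compounds that lower survival of HCT116 colon cancer cells in the luminescence readout, no numeric limit stated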); settings: at 20 µM (top of the series)
[8] = reduced SW480 viability measured with CellTiter-Glo, NPC library, primary (AID 1117343;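 active = compounds that lower viability of the colon cancer cells in the luminescence readout, with no numeric limit stated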); settings: CellTiter-Glo luminescence; at 20 µM (top of the series) unless noted
[9] = NPC library primary testing for decreased DLD-1 cell viability via CellTiter-Glo (AID 1117346;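 active = compounds that lower survival of DLD-1 colon cancer cells in the luminescence readout, no cutoff given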); settings: DLD-1 viability, CellTiter-Glo luminescence; at 20 µM (top of the series)
[10] = EMT-state selective cytotoxicity in co-culture – imaging, PC-3E GFP, TEM4-18 mCherry, primary screen (AID 1345086;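 active = compounds killing one labelled cell type while sparing the other, by normalised counts and ratio limits, not self-fluorescent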;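 as to all read-outs here: cells exposed to compound for 72 h before imaging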;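 as to red/green cell ratio (normalised): normalised mesenchymal count divided by normalised epithelial count so high means epithelial killing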); settings: PC-3E GFP / TEM4-18 mCherry co-culture, imaging cell counts, at 1 µM; for red/green cell ratio (normalised): actives lie on both sides, counts scaled to control wells, 1 = unselective
[11] = viability loss with induced miR-34 in A549 – imaging, A549 dox-inducible miR-34, nuclei and caspase counts, primary screen (AID 1347080;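 active = compounds whose cell count with miR-34 switched on is under 0.7 times the count with it off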); settings: A549 miR-34 inducible, Hoechst nuclei count, 48 h
[12] = biological target: NAD(+) hydrolase SARM1 (Homo sapiens) (UniProt Q6SZW1); experiment: blocking NAD cleavage by SARM1 SAM-TIR – cell lysate, NAD-Glo luminescence (AID 1508614;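 active = compound whose remaining NAD level is above about 45 nM, limit read from the data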;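 also: higher remaining NAD means stronger inhibition of SARM1 NADase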); settings: SAM-TIR HEK293T lysate NADase, at 1 µM, stronger effect = higher value
NAD(+) hydrolase SARM1 (Homo sapiens), sequence (Q6SZW1 whole entry, looked up): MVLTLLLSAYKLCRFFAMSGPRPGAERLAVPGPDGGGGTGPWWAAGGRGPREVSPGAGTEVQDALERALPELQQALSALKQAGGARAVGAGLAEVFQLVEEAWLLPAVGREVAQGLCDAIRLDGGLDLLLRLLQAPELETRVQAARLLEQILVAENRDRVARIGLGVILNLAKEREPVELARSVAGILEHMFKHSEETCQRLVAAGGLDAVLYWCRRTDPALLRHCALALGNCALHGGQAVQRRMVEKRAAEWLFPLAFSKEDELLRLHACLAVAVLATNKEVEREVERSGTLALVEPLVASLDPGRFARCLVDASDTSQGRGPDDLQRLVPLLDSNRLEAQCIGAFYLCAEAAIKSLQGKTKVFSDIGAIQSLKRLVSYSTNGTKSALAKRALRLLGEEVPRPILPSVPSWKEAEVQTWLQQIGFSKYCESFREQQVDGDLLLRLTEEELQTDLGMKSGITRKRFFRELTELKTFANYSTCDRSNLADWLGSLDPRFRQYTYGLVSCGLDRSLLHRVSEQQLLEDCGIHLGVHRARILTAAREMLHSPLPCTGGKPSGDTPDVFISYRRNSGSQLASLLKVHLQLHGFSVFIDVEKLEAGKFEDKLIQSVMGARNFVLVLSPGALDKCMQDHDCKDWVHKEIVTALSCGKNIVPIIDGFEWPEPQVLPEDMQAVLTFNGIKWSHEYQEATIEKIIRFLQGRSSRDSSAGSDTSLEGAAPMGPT

[13] = measured here: epithelial PC-3E GFP cell survival
[14] = measured here: mesenchymal TEM4-18 mCherry cell survival
[15] = stronger effect = lower value, cell number ratio, induced over uninduced
[16] = measured here: relative caspase fold change +Dox/-Dox
[17] = measured here: total cells with miR-34 induction, stronger effect = lower value
[18] = measured here: total cells without miR-34 induction

SMILES | parasite load remaining [1] | viability [1] | nuclear beta-catenin stimulation ([2]; at 10 µM) | nuclear beta-catenin stimulation ([2]; stimulation, at 2 µM) | insulin secretion stimulation [3] | viability decrease [4] | tube area decrease [5] | GLP1 secretion stimulation [6] | inhibition of viability [7] | viability decrease (inhibition) [8] | viability decrease (inhibition) [9] | red/green cell ratio (normalised) [10] | normalised cell number [10, 13] | normalised cell number [10, 14] | fold change [11, 15] | fold change [11, 16] | cell count [11, 17] | cell count [11, 18] | remaining NAD [12]
CC(O)Cn1cnc2c1c(=O)n(C)c(=O)n2C (centres undefined) | 123% (inactive) | 89% | 3.9% (inactive) | 0.4% | -0.4% (inactive) | 24.9% (inactive) | 7.5% (inactive) | 1.8% (inactive) | 8.77% (inactive) | 26.1% (inactive) | 6.9% (inactive) | 0.96 (inactive) | 1.09 | 1.04 | 0.894 (inactive) | 1.1 | 7540 | 8430 | 10 nM (inactive)
CC[C@@H](CO)NCCN[C@@H](CC)CO | 80.8% (inactive) and 73.3% (inactive) | 73% and 99% | 0.5% (inactive) | 4.7% | 2.6% (inactive) | -8% (inactive) | 14.4% (inactive) | -1.2% (inactive) | -4.17% (inactive) | 11.7% (inactive) | -13% (inactive) | 0.98 (inactive) | 0.99 | 0.97 | 0.901 (inactive) | 1.1 | 11300 | 12600 | 10 nM (inactive)
CCCCCCCCCCOc1cc2c(=O)c(C(=O)OCC)c[nH]c2cc1OCC | 0.015% (active) | 101% | -2.3% (inactive) | -0.1% | -0.4% (inactive) | -29.2% (inactive) | -2% (inactive) | 1.3% (inactive) | -5.6% (inactive) | -212% (inactive) | -42% (inactive) | 1 (inactive) | 0.98 | 0.98 | 0.938 (inactive) | 1.91 | 11200 | 11900 | 10 nM (inactive)
OCCc1ccccc1 | 52.9% (inactive) | 121% | 4.3% (inactive) | -0.1% | -0.8% (inactive) | -30.2% (inactive) | -4.7% (inactive) | -0.7% (inactive) | -7.95% (inactive) | 11.9% (inactive) | -12.4% (inactive) | 0.97 (inactive) | 1.02 | 1 | 0.881 (inactive) | 7.55 | 11500 | 13000 | 10 nM (inactive)
O=C(CCCl)NCc1ccccc1 | – | – | 0.5% (inactive) | 8.3% | 1.8% (inactive) | 0.2% (inactive) | -9.5% (inactive) | -0.7% (inactive) | 5% (inactive) | 0.6% (inactive) | 14.6% (inactive) | 0.95 (inactive) | 1.13 | 1.07 | – | – | – | – | 10 nM (inactive)
O=C(OOC(=O)c1ccccc1)c1ccccc1 | 39% (inactive) | 82.1% | 2.3% (inactive) | 0.3% | -1.3% (inactive) | -5.45% (inactive) | -15.4% (inactive) | -3.2% (inactive) | 1.1% (inactive) | 10% (inactive) | 18.9% (inactive) | 1.04 (inactive) | 1.11 | 1.15 | 0.948 (inactive) | 3.94 | 10800 | 11400 | 10 nM (inactive)
O=c1[nH]c(=O)c2ccccc2o1 | – | – | 0.9% (inactive) | 0.3% | -1.9% (inactive) | -6.75% (inactive) | 10.2% (inactive) | 0.9% (inactive) | -33.3% (inactive) | 102% (active) | -5.5% (inactive) | 0.79 (inactive) | 1.11 | 0.88 | 0.86 (inactive) | 0.838 | 8540 | 9930 | 10 nM (inactive)
C[C@@]12C(=O)OC(=O)[C@]1(C)C1CCC2O1 | – | – | -1.7% (active) | 49.7% | 2.3% (inactive) | 83.1% (active) | 111% (active) | 20.1% (active) | 73% (active) | 112% (active) | 91% (active) | 0.98 (inactive) | 1.02 | 1.01 | – | – | – | – | –
NC(=O)c1cc[n+](CC2=C(C(=O)[O-])N3C(=O)[C@@H](NC(=O)Cc4cccs4)[C@H]3SC2)cc1 | 91.4% (inactive) | 73.4% | -2.2% (inactive) | -0.6% | 11.8% (inactive) | 10.6% (inactive) | -7.6% (inactive) | 0.9% (inactive) | -2.6% (inactive) | 3.4% (inactive) | 5.4% (inactive) | 0.75 (inactive) | 1.26 | 0.94 | 0.969 (inactive) | 0.479 | 9810 | 10100 | 10 nM (inactive)
CC1(C)[C@@H]2CC[C@@]1(C)C(=O)C2 | – | – | 0.2% (inactive) | 0.6% | 2.4% (inactive) | 2.6% (inactive) | -4.3% (inactive) | -0.1% (inactive) | 10.9% (inactive) | 2.9% (inactive) | 15.5% (inactive) | 0.84 (inactive) | 1.25 | 1.05 | – | – | – | – | 10 nM (inactive)
